Screening results as filed in PubChem.
Only some compounds are listed: those with a hit (about 2.7% of all), similar ones and a draw of the others.
FAS TE block – FAS thioesterase domain inhibitors, primary screen, biochemical, fluorescence intensity, uHTS | 360,000 compounds, 0.67% hits | Fatty acid synthase (Homo sapiens), P49327 | recombinant FAS-TE, OMFH fluorogenic substrate, fluorescence endpoint | inhibition, % at 15 µM;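 active means compounds whose normalised, plate-corrected inhibition of enzyme fluorescence in the single-dose primary screen is 50% or more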;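 further: 0% = DMSO with enzyme and 100% = substrate without enzyme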
PfGluPho inh – PfG6PD enzyme inhibitors, primary screen, biochemical, fluorescence intensity, uHTS | glucose-6-phosphate dehydrogenase-6-phosphogluconolactonase (Plasmodium falciparum 3D7) | AID 504690, 2011 | 350,000 compounds, 0.78% hits | inhibition, % at 20 µM | PfGluPho enzyme, NADPH resazurin-diaphorase fluorescence;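 active means inhibition reaching at least a set limit at 20 µM in the primary screen, cut at about 59% in these data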;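 further: 0% = DMSO wells with substrate and 100% = DMSO wells lacking glucose-6-phosphate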
Neddyl block – inhibitors of cullin neddylation, primary screen, biochemical, TR-FRET, uHTS, NAE and Ubc12; calls only at 25 µM; 360,000 compounds, 0.58% hits; NEDD8-conjugating enzyme Ubc12 (Homo sapiens) + NEDD8-activating enzyme E1 regulatory …; in the data active means inhibition above about 36%
Target sequence (P61081 whole entry, looked up): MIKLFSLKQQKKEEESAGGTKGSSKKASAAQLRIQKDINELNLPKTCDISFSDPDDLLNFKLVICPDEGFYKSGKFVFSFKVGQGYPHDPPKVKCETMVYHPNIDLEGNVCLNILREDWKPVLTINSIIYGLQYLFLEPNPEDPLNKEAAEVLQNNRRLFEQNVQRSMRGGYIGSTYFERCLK
Target sequence (Q13564 whole entry, looked up): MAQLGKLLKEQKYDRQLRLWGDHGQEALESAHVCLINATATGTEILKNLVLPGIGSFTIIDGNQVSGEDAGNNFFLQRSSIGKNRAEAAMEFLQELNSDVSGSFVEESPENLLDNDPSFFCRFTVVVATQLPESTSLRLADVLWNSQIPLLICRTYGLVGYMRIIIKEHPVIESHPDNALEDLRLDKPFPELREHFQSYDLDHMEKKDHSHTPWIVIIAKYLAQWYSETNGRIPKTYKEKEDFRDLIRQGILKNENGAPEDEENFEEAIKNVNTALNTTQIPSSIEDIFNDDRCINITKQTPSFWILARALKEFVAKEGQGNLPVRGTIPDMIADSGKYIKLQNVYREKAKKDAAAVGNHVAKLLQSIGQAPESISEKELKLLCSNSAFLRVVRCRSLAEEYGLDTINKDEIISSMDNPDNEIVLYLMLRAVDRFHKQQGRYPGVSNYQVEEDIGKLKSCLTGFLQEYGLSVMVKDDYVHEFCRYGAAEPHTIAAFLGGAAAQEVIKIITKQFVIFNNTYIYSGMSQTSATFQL
proKLK7 act – proKLK7 zymogen activators, primary screen, biochemical, fluorescence intensity; Kallikrein-7 (Homo sapiens), P49862; purified proKLK7, EDANS-DABCYL substrate fluorescence; 100% is mature enzyme control, 0% vehicle; activation, % at 7 µM; 370,000 compounds, 0.9% hits; AID 652039, 2013;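 active means activation above the mean of all tested compounds plus 3 SD, computed per campaign excluding outliers beyond control limits, cut at about 13% in these data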
PfG6PD confirm – PfG6PD inhibitors, hit retest, confirmation, biochemical, fluorescence intensity, single concentration; shares compounds with PfGluPho inh; recombinant PfGluPho, NADPH-diaphorase-resazurin fluorescence; inhibition, % at 20 µM; 2,400 compounds, 34% hits; AID 504753, 2011;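 active means inhibition of at least 50% at 20 µM in any single replicate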;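 further: 0% = DMSO with substrate and 100% = DMSO lacking glucose-6-phosphate substrate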
Diaphorase 10uM – diaphorase inhibitors and chemical oxidizers, confirmation, counter-screen for P. falciparum G6PD inhibitor project, biochemical, fluorescence intensity, 10 µM NADPH | shares compounds with PfGluPho inh | diaphorase-coupled resazurin reduction, NADPH 10 uM | inhibition, % at 20 µM | 820 compounds, 39% hits | AID 504862, 2011;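 active means average inhibition reaching 50% or more with the compound at 20 µM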;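 further: resorufin red fluorescence formed as diaphorase reduces resazurin using NADPH; 0% = DMSO with enzyme and 100% = DMSO without enzyme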
Diaph ctr 30uM – diaphorase inhibitors and chemical oxidizers, confirmation, counter-screen for P. falciparum G6PD inhibitor project, biochemical, fluorescence intensity, 30 µM NADPH | shares compounds with PfGluPho inh | Diaphorase/resazurin coupled assay, resorufin fluorescence | inhibition, % at 20 µM | 820 compounds, 29% hits;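 active means inhibition averaging 50% or more, tested at 20 µM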;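 further: 0% = DMSO with enzyme and 100% = DMSO wells lacking diaphorase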
* marks the source's active call; other numbers are inactive results; i = inactive; / = not tested or not shown.

SMILES	FAS TE block	PfGluPho inh	Neddyl block	proKLK7 act	PfG6PD confirm	others
O=C(CNC(=O)c1cccs1)OCC(=O)c1ccc([N+](=O)[O-])cc1	-2	68*	i	0	49*	Diaphorase 10uM=-8;Diaph ctr 30uM=-10
CCOc1ccccc1-n1c(=S)sc2c(=O)n(-c3ccc(F)cc3)c(SCC(=O)O)nc21	-2	69*	i	0	17
c1cncc(-c2nc3cc4ccccc4cc3[nH]2)c1	-2	62*	/	1	17
CCOC(=O)c1c(C2COc3ccccc3O2)csc1NC(=O)c1ccco1 (stereo not given)	25	84*	i	0	54*	Diaphorase 10uM=-26;Diaph ctr 30uM=-16
O=C(CSCC(=O)NN=Cc1ccccc1)NN=Cc1ccccc1	-5	39	i	0	/
O=C(Nc1ccccc1C(=O)O)c1ccc2ccccc2n1	-2	74*	i	0	70*	Diaphorase 10uM=59*;Diaph ctr 30uM=68*
O=C(c1cccc(-c2cncc3nccn23)c1)N1CCOCC1	-7	/	/	12	/
Cn1c(-c2ccc(Cl)nc2)nc2cc(Cl)ccc21	-3	49	i	0	22
O=C(CCCSCCCC(=O)NN=Cc1ccccc1)NN=Cc1ccccc1	2	59*	i	0	19
CCOC(=O)Cn1cc(CN2C(C(=O)OC)CN(CCO)CCS2(=O)=O)nn1 (stereo not given)	/	/	/	0	/
CN(C)S(=O)(=O)c1cccc(NC(=S)N/N=C/c2ccc(O)c(O)c2O)c1	-6	80*	i	1	64*	Diaphorase 10uM=59*;Diaph ctr 30uM=61*
CCOC(=O)c1c(NC(=O)C(Sc2ccccc2)c2ccccc2)sc(C(N)=O)c1C (stereo not given)	0	61*	i	0	2
Cc1ccccc1N(C(=O)c1snc(C(N)=O)c1N)C(C(=O)NCc1ccccc1)c1ccc(O)cc1 (stereo not given)	4	-5	i	-12	/
CC1=CC(=O)C=C(C)C1=NOc1ccccc1[N+](=O)[O-]	-1	69*	i	-1	-6
Cc1nnc(N/N=C\c2ccc(-c3ccccc3[N+](=O)[O-])o2)n1N	-6	82*	i	0	38
Cc1cccc(-c2cccc3c4c([nH]c23)[C@@H]2C[C@H](N(C)C(=O)Nc3ccccc3)[C@H]([C@H](C)O)C(=O)N2CC4)c1	/	/	/	0	/
CCOC(=O)CN1CCCc2nc(C)c(C)cc21	/	/	/	29*	/
CC(C)c1ccc(NC(=O)C2(C)Cc3c(-c4ccc5c(c4)OCO5)ccnc3O2)cc1 (stereo not given)	22	/	i	0	/
O=C(Nc1ccc(S(=O)(=O)N2CCOCC2)cc1)c1ccc2c(c1)S(=O)(=O)c1ccccc1C2=O	-4	-14	i	0	/
O=C(NC1CCCCN(Cc2cccc(Cl)c2)C1=O)c1ccccn1 (stereo not given)	/	/	/	1	/
COc1ccc(Nc2nc(-c3ccccc3)c(C(=O)Nc3cccnc3)s2)cc1	2	65*	/	0	16
COCCCNC(=O)C[C@H]1C[C@@]2(C(=O)OC)C(=C[C@H](C(C)(C)C)O[C@@H]2C)N(Cc2cccc3ccccc23)C1=O	/	/	/	0	/
COc1ccccc1NS(=O)(=O)c1cc(NC(=S)NCCN2CCOCC2)ccc1N1CCOCC1	0	66*	i	0	40
CC(C)(C)C(=O)Cn1c(=N)n(Cc2ccccc2)c2ccccc21	10	-1	i	-1	/
Cc1ccc(NC(=O)c2cc3ccccc3o2)cc1Cl	36	100*	i	-1	18
SMILES	FAS TE block	PfGluPho inh	Neddyl block	proKLK7 act	PfG6PD confirm	others
CCc1ccc(S(=O)(=O)/N=C2\C=C(Nc3ccc(C(=O)O)cc3)C(=O)c3ccccc32)cc1	2	65*	i	0	31
CCCCN(CCCC)CCn1cnc2c([nH]c3ccc(OC)cc32)c1=O	-4	8	/	7	/
CCc1c(C(=O)Nc2ccccc2)c(C)[nH]c(=S)c1C#N	-8	59*	i	0	54*	Diaphorase 10uM=-29;Diaph ctr 30uM=-20
CC(C)CC(=O)Nc1ccc2nn(-c3ccccc3)nc2c1	13	19	/	3	/
CC(C)(C)OC(=O)N[C@@H]1C=CC(=O)C1	/	/	/	0	/
CC1=C(C)C(=O)C(CCCCC#CCCCC#CCO)=C(C)C1=O	28	89*	i	/	31
COc1ccc(-c2nc3ccc([N+](=O)[O-])cc3[nH]2)cc1	16	110*	i	0	46
COc1ccc(C2CCc3cc4c(cc3C2=NO)OCO4)cc1OC (stereo not given)	-4	-9	i	0	/
O=c1c2ccccc2sn1-c1ccc(S(=O)(=O)N2CCCC2)cc1	-10	111*	i	0	105*	Diaphorase 10uM=-9;Diaph ctr 30uM=-5
COC(=O)[C@H](C(C)C)N1Cc2nnn(Cc3ccccc3)c2-c2cc(F)ccc2S1(=O)=O	/	/	/	0	/
O=C(c1cc(Cl)cc(Cl)c1)N1CC[C@H]2[C@H](CCCN2Cc2ccccc2)C1	/	/	/	0	/
Cc1ccccc1CN1CCCCC(NC(=O)c2ccc(N(C)C)cc2)C1=O (stereo not given)	/	/	/	0	/
CCc1nnc(NC(=O)CSc2nnc(COc3ccccc3)n2-c2ccc(C)cc2)s1	-1	-8	i	0	/
Clc1ccc(Cl)c(-c2nn3c(COc4ccccc4)nnc3s2)c1	2	60*	i	0	36
COc1ccc(NC(=O)CSc2nnc(-c3ccncc3)n2C)cc1	-4	-15	i	0	/
CC(C)NC(=S)NNc1nc2ccccc2s1	-4	74*	i	0	22
O=C(CN1C(=O)CCSc2ccccc21)Nc1ccc(Cl)c(Cl)c1	/	/	/	0	/
CCOc1ccc(-n2c(SCC(=O)Nc3ccc4cn[nH]c4c3)nnc2-c2ccc(C(C)(C)C)cc2)cc1	/	/	/	0	/
O=C1c2ccccc2C(=O)c2c1oc(C(F)(F)F)c2C(=O)c1ccccc1	24	74*	i	1	16
CCCCNS(=O)(=O)/C=C/c1ccccc1CNC(=O)OC(C)(C)C	/	/	/	1	/
COC(=O)[C@]12C[C@H](CC(=O)NCc3cccc4ccccc34)C(=O)N(CCC3=CCCCC3)C1=C[C@H](C(C)C)O[C@@H]2C1CC1	/	/	/	1	/
CN(Cc1ccccc1)S(=O)(=O)c1cccc(C(=O)OCc2cccc([N+](=O)[O-])c2)c1	/	/	/	0	/
N#Cc1ccc(Oc2cccc3cccnc23)c([N+](=O)[O-])c1	0	102*	i	-4	70*	Diaphorase 10uM=64*;Diaph ctr 30uM=43
CC1(OC(=O)C2CCCC2)C(=O)C=C2C=C(c3ccsc3)N(CCc3ccccn3)C=C2C1=O (stereo not given)	-11	70*	i	0	39
NC(=S)NN=Cc1cc(-c2cccc(N)c2)ccn1	2	69*	i	0	36
CC1(C(=O)NS(=O)(=O)c2ccc(Cl)s2)CCN1C(=O)c1ccccc1CCc1ccccc1 (stereo not given)	-3	/	i	0	/
CCOC(=O)c1ccc(S(=O)(=O)Nc2cc(S(=O)(=O)N3CCOCC3)ccc2O)cc1	-4	60*	i	0	10
